Shown are actives, neighbours in structure and some others; about 4% of the full set was active somewhere.
TWEAK Fn14 block = inhibitors of TWEAK-Fn14 signaling, primary screen, luciferase reporter cells, uHTS. 360,000 compounds, 2% hits. inhibition, % at 10 µM. TWEAK-stimulated Fn14 reporter cells, luciferase luminescence, 8 h; in the data active means inhibition above about 50%
TROY NFkB inh = inhibitors of TROY-driven NF-kB signaling, primary screen, Q293 LMP1-TROYcd cells, NF-kB luciferase, uHTS; Q293 LMP1-TROYcd NF-kB luciferase reporter, 4 h; inhibition, % at 10 µM; 360,000 compounds, 0.98% hits; AID 1347056, 2019;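 active means compounds whose plate-normalised and pattern-corrected inhibition of the luciferase reporter signal at the single screening dose is 50% or more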
HIF-2a inh = HIF-2a reporter inhibitors, primary screen, luminescence, 786-0 RCC cells. 786-0 RCC cells HIF-2a reporter, luciferase luminescence, overnight. inhibition, % at 18.8 µM. 360,000 compounds, 0.72% hits;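 active means inhibition of the luminescence signal of 40% or more relative to plate controls, in a single-dose primary screen at 18.75 µM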
CF NFkB block = inhibitors of PAF-induced NF-kB signaling, primary screen, cell-based, GFP fluorescence, uHTS | KKLEB NF-kB-GFP reporter, GFP fluorescence overnight | inhibition, % at 5 µM | 360,000 compounds, 0.86% hits | AID 588850, 2011;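 active means at least 50% inhibition at 5 µM, scaled per plate between neutral and stimulator controls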;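 further: PAF is a Pseudomonas aeruginosa culture filtrate used as stimulus; plate controls were PAF-stimulated DMSO wells for no effect and unstimulated DMSO wells for full effect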
Peg3 promoter = Peg3 promoter-driven luciferase inhibitors, primary screen, cell-based, HeLa, luciferase luminescence. 360,000 compounds, 1.7% hits. HeLa PEG-Prom luciferase reporter, overnight. inhibition, % at 20 µM;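 active means inhibition of at least 50% at 20 µM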
KKLEB tox = cytotoxicity in KKLEB CF airway cells, primary screen, cytotoxicity control for CF NF-kB inhibitor project, cell-based, uHTS, fluorescence assay plates; KKLEB CF airway cells viability, ATPlite luminescence, overnight; hits give low values; cells stimulated with P. aeruginosa culture filtrate; activity change (cytotoxicity), % at 5 µM; 360,000 compounds, 0.36% hits; AID 602141, 2011;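 active means corrected activity change at or below -50% at 5 µM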
* = called active by the depositor; · = no result given.

SMILES	TWEAK Fn14 block	TROY NFkB inh	HIF-2a inh	CF NFkB block	Peg3 promoter	KKLEB tox
CCCCN1C(C)=CC(=C2C(=O)c3ccccc3C2=O)C=C1C	53*	60*	-55	7	-41	-23
CCC(=O)c1ccc(OCc2cn(CC(=O)c3ccc(O)cc3)nn2)cc1	-6	1	-9	10	-24	-11
CCN1CCN(CCNC(=O)c2ccc3c(c2)N(Cc2ccc(F)cc2)C(=O)/C(=C/c2ccccc2)S3)CC1	-52	1	29	37	103*	-26
O=C(/C=C/c1ccccc1)Nc1cc(NC(=O)/C=C/c2ccccc2)cc(C(=O)O)c1	2	-4	19	-6	14	16
COc1cccc(-c2cc(NC=O)c3ncc(-c4ccc(OC)c(OC)c4)n3c2)c1	10	-4	-75	34	49	-22
Cc1ccc(NC(=S)N/N=C/c2ccc(Cl)c([N+](=O)[O-])c2)cc1	-15	-14	-19	-13	86*	17
CCn1c(SCC(=O)Nc2oc(C)c3c(C)n[nH]c(=O)c23)nnc1-c1ccco1	6	-3	-4	3	8	-10
O=C(Cc1ccccc1)Nc1nc2ccccc2[nH]1	39	64*	-209	3	-188	-5
CC(=O)Nc1cccc(NC(=O)CCNC(=O)c2ccccc2)c1	2	-2	8	-7	-1	4
CCOC(=O)C1CCN(C(=O)Cn2cccc2C(=O)c2ccccc2)CC1	16	-7	5	-4	12	2
CC(C)(C)OC(=O)[C@H](Cc1ccccc1)NC(=O)c1[nH]cnc1C(=O)Nc1cccc(Cl)c1	14	-10	18	22	32	-18
CC(C)CNC(=O)c1ccccc1NC(=O)CN(c1ccc2c(c1)OCCO2)S(C)(=O)=O	90*	21	11	-20	-1	14
CCc1nc(Nc2ccccc2F)c2oc3ccccc3c2n1	-8	-35	-125	13	-28	-5
CC(C)C[C@H]1CN([C@@H](CC(C)C)CN2CCCC2CN2C(=S)NC[C@@H]2Cc2ccc(O)cc2)C(=S)N1CC1CCCCCC1 (some centres undefined)	-2	7	-12	5	91*	3
CC(C)(C)NNC(=S)Nc1cccc(F)c1	10	-14	11	-16	12	2
O=C(COC(=O)COc1ccc(Cl)cc1Br)NC1CCCC1	10	-2	9	-37	4	-6
C#CCNC(=O)C1=C[C@@H](c2cn(C(C)=O)c3ccccc23)C[C@@H](OCc2ccc(CO)cc2)O1	-18	1	7	-19	-13	14
OC(CSc1ccccc1Cl)CN1CCN(c2ccccc2F)CC1 (centres undefined)	32	63*	-3	3	-7	-3
CN(C)CC/C=C1\c2ccccc2Sc2cc(F)c(Cl)cc21	-25	3	13	12	62*	5
C[C@]12CCC(=O)C=C1[C@H](O)C[C@@H]1[C@@H]2[C@@H](O)C[C@@]2(C)[C@H]1CC[C@]2(O)C(=O)CO	-18	8	24	31	-12	7
Cc1nn(C)c(C)c1S(=O)(=O)NCCc1ccc(Cl)cc1	1	-12	-22	-11	-17	4
CCC1C(=O)C[C@H]2CCN3C(=O)CCCC1C23 (some centres undefined)	-10	-8	-1	-2	7	4
COc1ccc(-n2c(C)cc(C(=O)CCl)c2C)cc1	4	11	40*	0	101*	-17
Cc1ccnc2nc(C(=O)Nc3nc4ccccc4s3)nn12	67*	-46	-83	-17	-105	2
CCCCNC(=O)C1(C)CCC(=O)N1CCOC (centres undefined)	-22	-4	0	-4	2	2
SMILES	TWEAK Fn14 block	TROY NFkB inh	HIF-2a inh	CF NFkB block	Peg3 promoter	KKLEB tox
CCOC(=O)c1c(NC(=O)COc2cccc3c2CCN(C)C3=O)sc2c1CCC2	73*	39	7	0	40	-3
COc1ccc(N(CC(=O)NCc2cccs2)S(=O)(=O)c2ccc(C(C)=O)cc2)cc1	-7	-6	7	2	-4	8
COc1ccc(S(=O)(=O)n2nc(OC(=O)c3ccc(C)cc3)cc2N)cc1	19	59*	14	14	6	-2
CC(C)Cc1ccc(-c2cc3nc(NCCc4ccc(S(N)(=O)=O)cc4)ccn3n2)cc1	54*	3	-320	-10	-108	-5
O=C(Nc1nc2c(s1)CCCC2)c1ccc(Br)s1	55*	6	-327	-22	-300	2
c1ccc2c(c1)oc1c(Nc3ccc(CN4CCOCC4)cc3)ncnc12	75*	52*	-177	-26	79*	-13
CN(C)S(=O)(=O)c1cccc(NC(=O)COC(=O)c2ccc3ccccc3n2)c1	-14	1	21	-26	12	16
CN(C)CCCN(C(=O)c1ccc(S(=O)(=O)N2CCc3ccccc32)cc1)c1nc2ccc(F)cc2s1	-24	-8	0	15	11	0
CCc1ccc(Nc2n[n+](-c3ccccc3)c(-c3ccc(N(CC)CC)cc3)s2)cc1	43	30	-123	33	84*	1
COc1cccc(-c2coc3c(C)c4oc(=O)c(CCC(=O)O)c(C)c4cc23)c1	-45	10	15	-35	3	0
COc1ccc(S(N)(=O)=O)cc1C(=O)OCC(=O)N1c2ccccc2NC(=O)C1(C)C	3	-4	5	-17	11	-7
CCc1nc2sc3c(c2c(=O)n1N)CC(C)(C)OC3	-12	3	7	14	0	0
COc1ccc(C)cc1NC(=O)C1CCCCN1S(=O)(=O)c1ccccc1 (centres undefined)	1	10	7	18	27	-14
O=C(OCCN1C(=O)c2cccc3c(N4CCOCC4)ccc(c23)C1=O)c1ccc(Cl)cc1Cl	90*	49	11	26	24	-23
OCCCCNCc1ccc(OCc2ccc(Cl)cc2Cl)cc1	-19	-19	-23	23	100*	-15
COc1cc(OC)c2c(-c3cccc(-c4ccc(C(C)=O)cc4)c3)cc(=O)oc2c1	77*	56*	1	55*	-12	-6
Cc1cn([C@H]2C[C@H](O)[C@@H](CNCc3ccc(CN(C)S(C)(=O)=O)o3)O2)c(=O)[nH]c1=O	-7	15	7	-3	8	6
O=C(CCCN1C(=O)/C(=C/c2ccccc2Cl)SC1=S)Nc1ccccn1	82*	60*	79*	12	16	-7
Cc1nnc(NC(=O)c2nn(CC(C)C)c(=O)c3ccccc23)s1	-25	10	11	-7	19	2
Cc1ccccc1C(=O)N1CCC2CC1c1cc(Cl)ccc12 (centres undefined)	4	81*	0	9	17	-19

Source: PubChem BioAssay
